From PubChem BioAssay
The sample as a whole holds a higher share of hits than the screen did.
TbREL1 primary: TbREL1 inhibition, primary screen. P86926. TbREL1 RNA ligation, FRET fluorescence. inhibition, % at 9.66 µM. 0.49% of 89,000 active. AID 1117264;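 active = inhibition above the mean inhibition across all screened compounds plus 3 SD, cut at about 11% in these data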
TbREL1 conf: TbREL1 inhibition, confirmation; shares compounds with TbREL1 primary; TbREL1 RNA ligation, FRET fluorescence; inhibition, % at 9.66 µM; 37% of 390 active; AID 1117282;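 active = mean inhibition across replicates above a set limit taken from the earlier primary screen, cut at about 11% in these data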
Numbers stand for hits; 0 = inactive.

SMILES	TbREL1 primary	others
CCCCn1c(N)c(C(=O)OCCOC)c2nc3ccccc3nc21	0
N#CCCn1cc(C(=O)Nc2ccc(F)cc2)c(-c2ccc([N+](=O)[O-])cc2)n1	11	TbREL1 conf=0
Cc1ccccc1CN1Cc2cnnn2-c2ccccc2C1C#N (stereo not drawn)	11	TbREL1 conf=0
O=C(NC1CC1)c1cn(Cc2ccccc2)nc1-c1ccccc1	0
COC(=O)C1=C(c2ccccc2OCc2ccccc2)C[C@@H]2CC[C@H]1N2C(=O)NCCCOC(C)C	0
COC(=O)C1=C(c2c(C)noc2C)C[C@@H]2CC[C@H]1N2C(=O)N1CCCCC1	0
O=C(/C=C/C=C/c1ccccc1)CC1(O)C(=O)Nc2ccccc21 (stereo not drawn)	0
CCCCn1c(NC(=O)c2ccco2)c(C(=O)OCC)c2nc3ccccc3nc21	34	TbREL1 conf=45
CCCCOCCCn1c(N)c(C(=O)OCCOC)c2nc3ccccc3nc21	0
O=C(O)C(O)(c1ccc(Cl)cc1)C1(O)CCCC1 (stereo not drawn)	0
CCOC(=O)CC1c2ccccc2-n2nncc2CN1C (stereo not drawn)	0
Cc1cc(N=Nc2ccccc2C)ccc1N	0
N#CCCn1cc(C(=O)Nc2ccc([N+](=O)[O-])cc2)c(-c2ccccc2)n1	0
Cc1ccccc1-c1ccc2c(c1)CNCc1cnnn1-2	0
COC(=O)C1=C(c2ccc(-c3ccccc3)c(F)c2)C[C@@H]2CC[C@H]1N2C(=O)NCCCOC(C)C	0
